Results from PubChem BioAssay (Tox21).
Unmarked numbers belong to inactive results. Results filed as inconclusive are left out. A call without a number means that no potency is given here. Calls of active or inactive are those of the source. Unless noted, calls come from the whole dose curve; as a rule, active = well fitted curve in the direction sought with a large enough effect in the repeat runs; inconclusive = weak or mixed curves; inactive = no such curve, though single readings can be large; an effect the other way counts as inactive or inconclusive. Positions of bridges follow the written chain, without caps; N, C: chain ends. Non-standard residues stand in square brackets, D forms with d. Residues, ends and D or L forms follow the SMILES beside them. hArg = N=C(N)NCCCC[C@H](N)C(=O)O; Mpa = O=C(O)CCS

Experiments:
[1] = qHTS assay for small molecule agonists of the p53 signaling pathway (AID 651631; calls by dose curve; note: nearly all actives have a fitted effect of over 15% in size)
Method in brief: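 Beta-lactamase reporter activity under p53 response elements was quantified in HCT-116 cells by FRET fluorescence, following 16 h incubation with test compounds at 37 °C and 2 h substrate development at room temperature.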

[2] = qHTS assay for small molecules that induce genotoxicity in human embryonic kidney cells expressing luciferase-tagged ATAD5 (AID 651632); note: nearly all actives have a fitted effect of over 15% in size
Method in brief: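 DMSO vehicle served as the control. HEK293T reporter cells, 16 hr at 37C, then 30 min Amplite at room temperature; ATAD5 induction is measured as luciferase activity.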

[3] = qHTS assay for small molecule agonists of the p53 signaling pathway - cell viability (AID 651633; calls by dose curve;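 note: p53RE-bla HCT reporter cells with a stable beta-lactamase p53 reporter; series mostly up to about 83 µM; nearly all actives have a fitted effect of over 30% in size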)
Method in brief: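 p53RE-bla cells, seeded at 4,000 per well and rested 5 h at 37 C/5% CO2, received compounds in DMSO for 16 h at 37 C. CellTiter-Glo was then added, and luminescence was read after 30 min at room temperature to gauge cytotoxicity.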

[4] = qHTS assay for small molecules that induce genotoxicity in human embryonic kidney cells expressing luciferase-tagged ATAD5 - cell viability (AID 651634; calls by dose curve; note: nearly all actives have a fitted effect of over 25% in size)
Method in brief: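 Here HEK293T cells with the ATAD5 luciferase reporter are incubated with test compounds for 15.5 hr, and cytotoxicity is then gauged by measuring protease activity in live cells using fluorescence.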

[5] = qHTS assay to test for compound auto fluorescence at 590 nm (red) in HepG2 cells (AID 720674)
Method in brief: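 Intrinsic compound fluorescence in the red window (Ex/Em 540/590 nm) is measured in attached HepG2 cells exposed for 1 hr, DMSO vehicle as baseline, benchmarked to Rose Bengal sodium.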

[6] = qHTS assay to test for compound auto fluorescence at 535 nm (green) in HepG2 cells (AID 720675)
[7] = qHTS assay to test for compound auto fluorescence at 460 nm (blue) in HEK293 cells (AID 720678)
Method in brief: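 HEK293 cells (2,000 per well, medium with 10% dialyzed FBS) attached for 4-5 hr at 37C, then received compound and stood overnight at 37C, 5% CO2. Blue fluorescence was read at Ex/Em 405/460 nm and expressed relative to triamterene.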

[8] = qHTS assay to test for compound auto fluorescence at 590 nm (red) in HEK293 cells (AID 720679)
Method in brief: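 HEK293 cells (2,000/well, medium with 10% dialyzed FBS) attached for 4-5 hr at 37C, received 23 nL compound and were incubated overnight at 37C, 5% CO2. Red fluorescence was then read at 540/590nm Ex/Em, referenced to Rose Bengal sodium.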

[9] = qHTS assay for small molecule disruptors of the mitochondrial membrane potential - cell viability (AID 720634; calls by dose curve;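 note: human HepG2 liver cancer cells; series mostly up to about 83 µM; nearly all actives have a fitted effect of over 20% in size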)
Method in brief: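 Viability of HepG2 cells is scored from ATP content by luminescence; cells are exposed to compound for 1 hr at 37 C and 5% CO2, then dosed with m-MPI dye before the CellTiter-Glo reagent.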

[10] = qHTS assay for small molecule disruptors of the mitochondrial membrane potential (AID 720635); note: potency is the fitted concentration of half-maximal effect
Method in brief: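 HepG2 cells (2,000/well) attached overnight at 37C, then took compound for 1 hr at 37C, 5% CO2. Mito-MPS dye was added for 30 min; fluorescence was read at 490/535 nm (monomers) and 540/590 nm (aggregates).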

SMILES	outcome [1]	outcome [2]	outcome [3]	Potency [4]	outcome [5]	outcome [6]	outcome [7]	outcome [8]	outcome [9]	Potency [10]	fluorescence, relative to Rose Bengal [5]	fluorescence, % of fluorescein control [6]	fluorescence, % of triamterene [7]	fluorescence, % of fluorescent control [8]
CC(=O)C1C(=O)C=C(C)OC1=O (stereo not drawn)	inactive	inactive	inactive	inactive	inactive	inactive	inactive	inactive						
O=C1OCCO1	inactive	inactive	inactive	inactive	inactive	inactive	inactive	inactive						
COC(=O)CCCCC(=O)O	inactive	inactive	inactive	inactive	inactive	inactive	inactive	inactive	inactive					
CC(Oc1cc(Cl)ccc1Cl)C(=O)O (stereo not drawn)	inactive	inactive	inactive	inactive	inactive	inactive	inactive	inactive	inactive					
C=CCCCCCCCCC(=O)OCCCC	inactive	inactive	inactive	inactive	inactive	inactive	inactive	inactive		inactive				
CCOCCOCC	inactive	inactive	inactive	inactive	inactive	inactive	inactive	inactive						
CCOc1cccc(N)c1	inactive	inactive	inactive	inactive	inactive	inactive	inactive	inactive		inactive				
CCC[C@@H]1C[C@@H](C(=O)N[C@@H]([C@H]2O[C@H](SC)[C@H](O)[C@@H](O)[C@H]2O)[C@@H](C)O)N(C)C1	inactive	inactive	inactive	inactive	inactive	inactive	inactive	inactive	inactive					
CCOC(=O)CC1(C)OCC(C)O1 (stereo not drawn)	inactive	inactive	inactive	inactive	inactive	inactive	inactive	inactive		inactive				
C=C(C)c1cccc(C(C)(C)N=C=O)c1	inactive	inactive	inactive	inactive	inactive	inactive	inactive	inactive						
OC[C@@H](O)C(O)[C@@H](O)CO (stereo partly drawn)	inactive	inactive	inactive	inactive		inactive	inactive	inactive	inactive					
CC(=O)CCc1ccc(OC(C)=O)cc1	inactive	inactive	inactive	inactive	inactive	inactive	inactive	inactive		inactive				
CC1(C)Oc2ccc(C#N)cc2[C@@H](N2CCCC2=O)[C@@H]1O	inactive	inactive	inactive	inactive		inactive	inactive	inactive	inactive	inactive				
CCCCCCCCCCCCCCC(=O)NC(CO)CCCCCCCCCCCCCC (stereo not drawn)	inactive	inactive	inactive	inactive	inactive	inactive	inactive	inactive						
CN(C)CC/C=C1/c2ccccc2COc2ccc(CC(=O)O)cc21	inactive	inactive	inactive	inactive	inactive	inactive	inactive	inactive						
CC1(C)[C@H]2CC[C@](C)(C2)[C@H]1O	inactive	inactive	inactive	inactive		inactive	inactive	inactive	inactive					
O=C(Cn1ccnc1[N+](=O)[O-])NCc1ccccc1	inactive	inactive	inactive	inactive	inactive	inactive	inactive	inactive		inactive				
CCCCCC/C=C/C(=O)OC	inactive	inactive	inactive	inactive	inactive	inactive	inactive	inactive	inactive					
C/C=C(\C)C(=O)OCCc1ccccc1		inactive	inactive	inactive	inactive	inactive	inactive	inactive	inactive					
O=C(O)CNC(=O)CNC(=O)CNC(=O)CSC(=O)c1ccccc1		inactive	inactive	inactive		inactive	inactive	inactive	inactive	inactive				
Nc1nc(-c2ccccc2)c(Br)c(=O)[nH]1		inactive	inactive	inactive	inactive	inactive	inactive	inactive	inactive	inactive				
COP(=O)(O)OP(=O)(O)OC		inactive	inactive	inactive	inactive	inactive	inactive	inactive	inactive	inactive				
O=C(CCCCC(=O)Nc1c(I)cc(I)c(C(=O)O)c1I)Nc1c(I)cc(I)c(C(=O)O)c1I		inactive	inactive	inactive		inactive	inactive	inactive	inactive	inactive				
CCCCOC(=O)C(C)O (stereo not drawn)		inactive	inactive	inactive	inactive	inactive	inactive	inactive	inactive	inactive				
Cn1c(=O)c2c(ncn2CCO)n(C)c1=O		inactive	inactive	inactive	inactive	inactive	inactive	inactive	inactive	inactive				
CC(=O)OC(C)=O		inactive	inactive	inactive	inactive	inactive	inactive	inactive	inactive					
CSc1cnccn1		inactive	inactive	inactive		inactive	inactive	inactive	inactive	inactive				
CCn1cc(C(=O)O)c(=O)c2cnc(N3CCCC3)nc21		inactive	inactive	inactive					inactive	inactive	-0.176% [at 18.6 µM]	-0.162% [at 18.6 µM]	0.0274% [at 18.6 µM]	-0.164% [at 18.6 µM]

SMILES	outcome [1]	outcome [2]	outcome [3]	Potency [4]	outcome [5]	outcome [6]	outcome [7]	outcome [8]	outcome [9]	Potency [10]	fluorescence, relative to Rose Bengal [5]	fluorescence, % of fluorescein control [6]	fluorescence, % of triamterene [7]	fluorescence, % of fluorescent control [8]
CC1=C(O)C(=O)C(C)O1 (stereo not drawn)		inactive	inactive	inactive	inactive	inactive	inactive	inactive	inactive	inactive				
COC(=O)c1ccccc1C(=O)O		inactive	inactive	inactive	inactive	inactive	inactive	inactive	inactive	inactive				
CO[C@@]1(NC(=O)Cc2cccs2)C(=O)N2C(C(=O)O)=C(COC(N)=O)CS[C@@H]21		inactive	inactive	inactive	inactive	inactive	inactive	inactive	inactive	inactive				
CCC(=O)CC		inactive	inactive	inactive	inactive	inactive	inactive	inactive	inactive					
CCCCCC(C)O (stereo not drawn)		inactive	inactive	inactive	inactive	inactive	inactive	inactive	inactive	inactive				
CC(C)(C)NC[C@H](O)COc1cccc2c1CCCC2=O		inactive	inactive	inactive					inactive	inactive	-0.105% [at 18.6 µM]	0.0562% [at 18.6 µM]	0.103% [at 18.6 µM]	0.133% [at 18.6 µM]
CN(C)CCN(C)CCO		inactive	inactive	inactive	inactive	inactive	inactive	inactive	inactive	inactive				
CCCCCCCCCOC(=O)c1ccccc1C(=O)OCCCCCCCCC		inactive	inactive	inactive	inactive	inactive	inactive	inactive	inactive	inactive				
CCCC(=O)OCCC(C)CCC=C(C)C (stereo not drawn)		inactive	inactive	inactive	inactive	inactive	inactive	inactive	inactive	inactive				
Cc1c(NC(=O)c2cccnc2)c(=O)n(-c2ccccc2)n1C		inactive	inactive	inactive					inactive	inactive		-0.0361% [at 18.6 µM]	-0.0133% [at 18.6 µM]	0.237% [at 18.6 µM]
NC(=O)[C@@H]1CSSCCC(=O)N[C@@H](CCCCN=C(N)N)C(=O)NCC(=O)N[C@@H](CC(=O)O)C(=O)N[C@@H](Cc2c[nH]c3ccccc23)C(=O)N2CCC[C@H]2C(=O)N1 ([Mpa][hArg]GDWPC-NH2; disulfide 1-7)		inactive	inactive	inactive		inactive	inactive	inactive	inactive	inactive				
CCNC(=O)NCc1cccc(Cl)c1		inactive	inactive	inactive	inactive	inactive	inactive	inactive	inactive	inactive				
CCCCCCC1(C)CCC(=O)O1 (stereo not drawn)		inactive	inactive	inactive	inactive	inactive	inactive	inactive	inactive					
CC(=O)OCC(=O)Nc1cc(C#N)cc(NC(=O)COC(C)=O)c1Cl		inactive	inactive	inactive	inactive	inactive	inactive	inactive	inactive	inactive				
CC(=O)O[Si](C)(OC(C)=O)OC(C)=O		inactive	inactive	inactive	inactive	inactive	inactive	inactive	inactive	17.7 µM (active)				
Cc1cc(-c2ccccc2)nnc1NCCN1CCOCC1		inactive	inactive	inactive		inactive	inactive	inactive	inactive	inactive				
Nc1nnnn1-c1ccccc1		inactive	inactive	inactive	inactive	inactive	inactive	inactive	inactive	inactive				
CC(S)C(C)S (stereo not drawn)		inactive	inactive	inactive	inactive	inactive	inactive	inactive	inactive	inactive				
CN(C)CCCO[C@@H]1[C@H]2OC(C)(C)O[C@H]2O[C@@H]1C(O)CO (stereo partly drawn)		inactive	inactive	inactive	inactive	inactive	inactive	inactive	inactive	inactive				
N[C@@H](Cc1ccc(O)cc1)C(=O)O		inactive	inactive	inactive	inactive	inactive	inactive	inactive	inactive	inactive				
CC1(C)Cc2cccc(N)c2O1		inactive	inactive	inactive	inactive	inactive	inactive	inactive	inactive	inactive				
CC(C)(CO)C(O)C(=O)NCCCO (stereo not drawn)		inactive	inactive	inactive		inactive	inactive	inactive	inactive	inactive				
CCC/C=C(\C=O)CC		inactive	inactive	inactive	inactive	inactive	inactive	inactive	inactive	inactive				
O=C(O)[C@H](O)c1ccccc1		inactive	inactive	inactive	inactive	inactive	inactive	inactive	inactive	inactive				
CN(C)C(C)(C)CO		inactive	inactive	inactive	inactive	inactive	inactive	inactive		inactive				
C=Cc1ccc(C(C)(C)C)cc1		inactive	inactive	inactive	inactive	inactive	inactive	inactive	inactive					
C=C(C)C1CC=C(C)C(=O)C1 (stereo not drawn)		inactive	inactive	inactive	inactive	inactive	inactive	inactive	inactive					
